# Measured values: ChEMBL document CHEMBL3988442, “University of Dundee, Small-Polar-MMV Screening Library” (2021)
# About 1,200 (3.2%) of roughly 38,000 compounds showed an effect of 50% or more. The median lay at about -58%. Shown is part of a subset that was picked to be rich in strong results.
# System: Plasmodium falciparum
# Experiment: Calibr Malaria Delayed Death Assay SOP
# Type: functional, organism-based
# Parameters: scale not given: in the data most compounds retested in dose-response had high values
# Conditions: concentration 4.99e-06 (unit not given; other assays of the set use mol/L)
row,SMILES,Percent Effect [%]
1,O=C1COc2cc(C(=O)NS(=O)(=O)c3ccc(F)cc3)ccc2N1,-21.19
2,OCCNc1nc(Nc2ccccc2)c2nccnc2n1,-38.96
3,c1csc(N2CCN(Cc3cc4n(n3)CCNC4)CC2)n1,-68.56
4,c1nc(N2CCc3[nH]cnc3C2)c2cc[nH]c2n1,-49.27
5,Cc1ccc(CN(c2cc(C)nc3nc(C(F)(F)F)nn23)C2CC2)cc1,93.63
6,COc1cc(CNC(C)c2ccc(F)c(F)c2)cc2c1OCCO2.O=C(O)C(=O)O (configuration not stated),-10.9
7,O=C(O)C(F)(F)F.O=C(c1ccoc1)N1CCOCC2(CCN(C3CCOCC3)C2)C1 (configuration not stated),-39.42
8,c1ccc(-c2cc(CN3C[C@@H]4CC[C@H](C3)N(CC3CCC3)C4)on2)cc1,88.08
9,CS(=O)(=O)NC[C@]12COC[C@H]1CN(C(=O)CC1CCCC1)C2,-153.3
10,CC(NC(=O)NCc1cscn1)c1ccc(N2CCOCC2)cc1 (configuration not stated),-60.07
11,O=C(O)C(F)(F)F.O=C(c1cocn1)N1C[C@H]2CCC[C@@]2(COc2ccccn2)C1,50.75
12,c1cc(-c2cn[nH]c2)ccc1CN1CCCCC1,-42.56
13,CCC(Nc1nc(CCN)nc2ccccc12)c1cccs1 (configuration not stated),62.16
14,Cc1nc(NC2(CN3CCCCC3)CCCCC2)c2cnn(C)c2n1,54.86
15,CC(C)Nc1nc2c(s1)C(=O)CN(C(=O)NCc1ccccc1)C2,-132.7
16,CCN1CCC(CNCc2cc(OC)ccc2OC)C1 (configuration not stated),56.22
17,CCn1ncnc1C(C)Nc1cc(C2CC2)ncn1 (configuration not stated),-128.7
18,NC(=O)C1CCN(C(=O)NC2CCN(CC3CCCC3)C2)CC1 (configuration not stated),-59.5
19,CC(C)C(C)N(C(=O)Cn1nc2n(c1=O)CCCCC2)C1CC1 (configuration not stated),-123.2
20,COc1ccc(-c2cc(C3CCN(C(C)=O)CC3)ccn2)cc1,-100.7
21,Cc1nc(CCNC(=O)NCC(c2ccco2)N(C)C)cs1 (configuration not stated),-71.79
22,O=C(Cc1ccccc1)N1CCC2(CC1)COCCN2CC1CC1.O=C(O)C(F)(F)F,-81.37
23,c1cncc(N2CCOC3(CCCN(c4nncs4)C3)C2)c1 (configuration not stated),-13.46
24,Cc1nc(C2CCCNC2)cc(N(C)CCc2cn[nH]c2)n1 (configuration not stated),-154.6
25,Cc1noc(CN(C)CC2CCN(CCO)CC2)n1,-70.26

row,SMILES,Percent Effect [%]
1,CC(Nc1cnn(C)c(=O)c1Cl)c1ccc(F)c(F)c1 (configuration not stated),-61.95
2,Cc1nc2ccccc2nc1CN1CCOC(Cn2cccn2)C1 (configuration not stated),-57.9
3,Cc1cccnc1CN(C)c1ncnc2[nH]ccc12,-141.2
4,CCc1n[nH]c(C2CN(C(=O)c3ccc(NC4CC4)nc3)CCO2)n1 (configuration not stated),-51.88
5,CSCCCN1CCN(c2ccc(Cl)cn2)CC1,28.74
6,CCOCC1CCN(C(=O)Nc2ccc3c(c2)CCCO3)C1 (configuration not stated),-56.87
7,Fc1ccc(CN2CCOC(Cn3cncn3)C2)c2ncccc12 (configuration not stated),-95.84
8,O=C(NCc1cc2n(n1)CCCNC2)C1(c2ccc(Cl)cc2)CCC1,-15.95
9,Cc1[nH]c2ccc(CNC3CCN(Cc4ccccn4)CC3)cc2c1C,93.27
10,COc1cccc(-c2cc(CN)ccc2F)c1F,-75.66
11,CC(C)(NCc1ccc(C#N)cc1)c1ccc2c(c1)OCO2,-3.807
12,O[C@H]1CC[C@@H](Cc2cc(-c3ccccc3)on2)O[C@@H]1CNCC1CC1,37.66
13,Cc1nc(C2CCCN(C(=O)c3cc(-c4ccccc4)[nH]n3)C2)no1 (configuration not stated),-103.7
14,O=c1c2ccccc2nc2n1C(CSc1ccc(Cl)cc1Cl)CN2 (configuration not stated),-150.5
15,Cc1nn(C)c2nc(N3CCNC(=O)C3Cc3ccccc3)sc12 (configuration not stated),-89.32
16,Cc1cc(CN2CCC(CNS(=O)(=O)c3ccccc3Cl)CC2)c(C)o1,52.45
17,CC(NCC1(N(C)C)CCOCC1)c1ccc(Cl)cc1 (configuration not stated),72.75
18,CCc1cnc(C)nc1NCCN1CCOCC1,-14.69
19,Cn1cc(-c2nc(CN3CCc4c(ncn4C4CC4)C3)cs2)cn1,-33.38
20,CC(=O)Nc1ccc(CN(C)Cc2snnc2C)cc1,-153.1
21,CNC(=O)CCc1cc(C2CCNCC2)nc(C)n1.Cl.Cl,-15.84
22,COc1ccc2c(ccn2CCC(=O)Nc2ccc(C(N)=O)cc2)c1,-55.48
23,CN(C)[C@@H]1CCN(c2ncc(F)cn2)[C@H]1Cc1ccncc1.O=C(O)C(F)(F)F.O=C(O)C(F)(F)F,27.12
24,Cn1cc(I)c(C(=O)NC2CCCCC2)n1,-69.52
25,O=C(O)C(F)(F)F.c1ccc(NC[C@@H]2CCC[C@@H]3CN(Cc4nccs4)C[C@@H]32)nc1,55.03

row,SMILES,Percent Effect [%]
1,CN(C)C(C)(C)CNC(=O)C(C)(C)c1ccccc1F,51.42
2,Cn1cc(CNCCc2cccnc2)c(-c2cccnc2)n1,-43.46
3,CC(C)CC(NC(=O)c1ccco1)c1nnc2ccccn12 (configuration not stated),-178.4
4,CN1CCC(NCC2(O)CCCN(Cc3ccccc3F)C2=O)CC1 (configuration not stated),4.135
5,Cc1nc(CC(=O)N2CCCC(n3ccnc3C(C)C)C2)cs1 (configuration not stated),-131
6,Cc1cnc(NC(=O)c2ccc(-n3ncc(C#N)c3N)cc2)s1,-56.37
7,CCc1oc(C(=O)N[C@@H]2c3ccccc3C[C@@H]2O)cc1CN1CCCC1,-27.56
8,O=C(Cn1nc(C(F)(F)F)c(Br)c1C1CC1)N1CCOCC1,-21.49
9,Cc1ccc(NCc2cccc3cn[nH]c23)cc1OC1CCOC1 (configuration not stated),18.44
10,CC1=N[C@@]2(CC[C@@H]3CN(CC(=O)N(C)C)C[C@@H]32)C(=O)N1CC1CC1.O=C(O)C(F)(F)F,-113.5
11,Fc1cccc(CN2CCOCC3(CCN(C4CCOCC4)C3)C2)c1.O=C(O)C(F)(F)F.O=C(O)C(F)(F)F (configuration not stated),77.57
12,CCN1CCC(CNCc2c[nH]nc2C(C)(C)C)C1.Cl (configuration not stated),-150.6
13,Cc1ccccc1-n1cc(-c2ccnc(NC(CO)C(C)C)n2)cn1 (configuration not stated),25.15
14,Cc1ccc(C2CCCN2CC(=O)N(CCC#N)c2ccccc2)cc1 (configuration not stated),61.31
15,Cc1nc(CNC(=O)NC2CCN(c3ncccn3)CC2)cs1,-218.9
16,COc1ccc(-c2csc3c2c(N)nc(=O)n3CCCN(C)C)cc1,54.04
17,C=C(C)CN(CC)C(=O)c1cc(F)ccc1N1CCN(C)CC1,-6.643
18,Cc1cc(CN2CCCC2)cc(Oc2ccc3c(c2)CC(CN)O3)c1 (configuration not stated),26.4
19,CCc1cccc(N2CCC(NC(=O)c3ccoc3C)CC2)c1,-20.41
20,COc1cccc(OC2CN(C(=O)c3c(C)noc3C)C2)c1,-22.85
21,COc1ccc(NC(=O)C(c2cccc(F)c2)N2CCOCC2)cc1 (configuration not stated),-6.296
22,CC(C)NC(=O)CN1CCN(CC2CCOc3ccccc3C2)CC1 (configuration not stated),-22.48
23,COc1ccc(CCC(C)Nc2cccc(SC)c2)cc1 (configuration not stated),-91.4
24,O=C(O)C(F)(F)F.O=C(O)C(F)(F)F.c1cnc(N2CCOCC3(CCCN(CC4CCOCC4)C3)C2)nc1 (configuration not stated),-11.39
25,CCc1nnc(SCc2nonc2C)n1C,-83.75

row,SMILES,Percent Effect [%]
1,NCC(=O)N1CCC(c2cncc(Oc3cccnc3)n2)CC1,-100.1
2,CN(Cc1ccccc1OC(F)(F)F)C(=O)C1CC1,-112.4
3,COc1cccc(C(=O)N2CCCC(CNS(C)(=O)=O)C2)c1 (configuration not stated),-46.69
4,O=C(Nc1cccnc1)NC1CCN(c2ccccc2OC(F)F)C1 (configuration not stated),16.84
5,CCCNS(=O)(=O)Cc1ccc(Br)cc1,-18.14
6,Cc1cc(NC(=O)N2CCCC2CN2CCOCC2)nn1C (configuration not stated),-54.38
7,Cc1cccn2cc(CNCc3cccc4c3OCCCO4)nc12,52.57
8,Cc1nc(C)n(CC2CCCN(Cc3ccc(F)cc3C#N)C2)n1 (configuration not stated),-108
9,CC(=O)N1CCC2(CCN(C(=O)c3ccc(F)c(C(F)(F)F)c3)CC2)C1,-64.74
10,Cc1cc(N(Cc2ccccc2F)C2CC2)n2nc(C(F)(F)F)nc2n1,-0.7756
11,Cc1cnc2c(c1NCc1cccs1)c(=O)n(C)c(=O)n2C,3.342
12,Cn1cc(CN2CC[C@H](O)[C@@H]2Cc2ccccc2)cn1.O=C(O)C(F)(F)F,22.75
13,CC1(C)CN(Cc2c[nH]c(CC3CCCC3)n2)CC[C@]1(C)O,-34.05
14,OC(COCc1cccs1)Cn1cc(Cl)cn1 (configuration not stated),-34.56
15,COc1c(CNC2CCCOc3ccccc32)c(C)nn1C (configuration not stated),-45.12
16,Cc1cc(C)c(S(=O)(=O)Nc2cccc3c2OCCO3)cc1C(=O)O,-20.88
17,CN(C)c1nc(N)nc(CN2CCCC(c3ccccc3)CC2)n1 (configuration not stated),53.37
18,CC(=O)N(Cc1noc(C2CC2)n1)C1CCN(Cc2cc(C)on2)C1 (configuration not stated),-9.487
19,CC(=O)Nc1cccc2c1ccn2CC(=O)Nc1n[nH]c(CC(C)C)n1,-107.2
20,CSc1ccc(-c2nc(CN3CCNCC3C)c(C)o2)cc1 (configuration not stated),34.18
21,CCN(CC)S(=O)(=O)NC1CCCc2nc(-c3ccccc3)ncc21 (configuration not stated),-18.05
22,O=C(COc1coc(CN2CCCC2)cc1=O)Nc1cc(Cl)ccc1Cl,79.74
